“And” between values parts separate entries of the source, which are not always exact repeats. Equal values may be shown once. Records with an inconclusive call do not appear. Unmarked numbers belong to inactive results. The source made the active and inactive calls. Calls come from the whole dose curve; as a rule, active = well fitted inhibition curve with a large enough effect; inconclusive = small, poorly fitted or top-dose-only effect, or effect the other way; inactive = flat fitted curve, though single readings scatter.
molecular target: Thyroid hormone receptor beta (Homo sapiens) (UniProt P10828); assay: Concentration Response Confirmation Assay for Inhibitors of the Interaction of Thyroid Hormone Receptor and Steroid Receptor Coregulator 2, Fluorescein Fluoroprobe; conditions: TRbeta LBD / fluorescein-SRC2 peptide, fluorescence polarization, 5 h; series mostly up to 92.2 µM; activity, negative = inhibition: at the top concentration
Description: NIH Molecular Libraries Probe Production Network [MLPCN] NIH Chemical Genomics Center [NCGC] MLPCN Grant: DK058080 Assay Provider: R. Kip Guy, St. Jude Children's Research Hospital NCGC Assay Overview: Thyroid receptor (TR) regulates many homeostatic processes including basal metabolism, cardiovascular function, body weight, and lipid trafficking. TR modulators are potential therapeutics for obesity and hyperlipidemias but current thyroid analogs have undesirable side effects, particularly cardiac stimulation. To identify inhibitors that specifically prevent the interaction of TR with the steroid receptor coregulator 2 (SRC2), a fluorescence polarization assay was screened (Arnold et al., 2006). This assay detects interaction of the ligand-binding domain of human TRbeta with a fluorescein labeled SRC2 peptide, corresponding to a 20 amino acid region of the nuclear receptor interaction domain. Small molecule inhibitors that block the interaction of TR and SRC2 are detected by a decrease in fluorescence polarization. This assay is a confirmation assay for AID 1469. Arnold, L. A.; Estebanez-Perpina, E.; Togashi, M.; Shelat, A.; Ocasio, C. A.; McReynolds, A. C.; Nguyen, P.; Baxter, J. D.; Fletterick, R. J.; Webb, P.; Guy, R. K. A high-throughput screening method to identify small molecule inhibitors of thyroid hormone receptor coactivator binding. Sci STKE 2006, p 13.
NCGC Assay Protocol Summary: Five uL/well 0.6 uM TRbeta and 20 nM SRC2 Fluorescein in protein buffer (20mM Tris hydrochloride, 100mM NaCl, 10% glycerol, 1mM EDTA, 0.01% NP-40, 1mM DTT, 1uM T3 and 5% DMSO) was dispensed into black solid 1536-well plates (Grenier) using a solenoid-based dispenser. Following transfer of 23 nL compound or DMSO vehicle by a pin tool, the plates were centrifuged 15 s at 1000 RPM and incubated 5 hr at ambient temperature. The plates were read by an Envision (Perkin Elmer) to detect fluorescence polarization of SRC2 Fluorescein (480 nm excitation and 535 nm emission). Data were normalized to unbound (all components except TRbeta) and bound SRC2 Fluorescein controls. In this assay, we provide % activity data for each concentration as well as potencies for the active compounds. Keywords: NIH Roadmap, MLPCN, MLI, MLSMR, qHTS, NCGC, qHTS, thyroid hormone receptor, steroid receptor coactivator, fluorescence polarization

Thyroid hormone receptor beta (Homo sapiens), sequence (P10828 whole entry, looked up, the tested form may be a part): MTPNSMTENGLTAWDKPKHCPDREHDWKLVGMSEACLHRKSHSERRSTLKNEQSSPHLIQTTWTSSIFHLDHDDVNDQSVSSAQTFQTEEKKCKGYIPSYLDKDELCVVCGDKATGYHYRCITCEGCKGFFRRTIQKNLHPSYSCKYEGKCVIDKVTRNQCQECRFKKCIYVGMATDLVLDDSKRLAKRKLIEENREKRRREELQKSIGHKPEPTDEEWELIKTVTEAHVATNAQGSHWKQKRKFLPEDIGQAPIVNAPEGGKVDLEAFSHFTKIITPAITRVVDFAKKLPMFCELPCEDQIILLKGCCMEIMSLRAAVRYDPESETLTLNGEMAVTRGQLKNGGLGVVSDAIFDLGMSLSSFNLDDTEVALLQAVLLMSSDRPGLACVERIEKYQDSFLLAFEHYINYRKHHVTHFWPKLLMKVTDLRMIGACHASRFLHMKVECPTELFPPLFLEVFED

| SMILES | activity, negative = inhibition | Potency |
| --- | --- | --- |
| Cc1cc(C)cc(OCC(=O)NCCc2nc3ccccc3[nH]2)c1 | -14.2% [at 184 µM] |  |
| Oc1ccc2ccccc2c1/C=N/c1nc2c(s1)CCCC2 |  | 31.6 µM (active) |
| CN(CCO)c1nc(N)c2c(N)nc3c(c2c1C#N)CC(=O)N3C1CCCC1 | -0.749% [at 11.6 µM] |  |
| N/C(Cc1cccc2ccccc12)=N\OC(=O)c1cccs1 | -6.32% [at 5.76 µM] |  |
| O=C(Nc1nc2ccc(Cl)cc2s1)c1ccc(N2CCCCC2)c([N+](=O)[O-])c1 | -12.4% |  |
| Cc1cc2ccccc2n1CCNC(=O)C(C)Oc1ccccc1 (stereo not given) | 7.35% [at 46.3 µM] |  |
| Cc1nc2ccccc2n2c(O)c(CC(=O)O)cc12 |  | 8.91 µM (active) |
| CCN(CC)S(=O)(=O)c1cccc(N=NC2=C(O)CCCC2=O)c1 | -3.56% [at 0.0112 µM] |  |
| CCN(C(=O)C1CCCN(c2ncnc3onc(-c4ccc(F)cc4)c23)C1)c1ccccc1 (stereo not given) | 14.6% [at 184 µM] |  |
| COc1ccccc1Nc1cc2ccccc2c(=O)[nH]1 |  | 35.5 µM (active) |
| C=CCSc1nnc2n(-c3ccccc3OC)c(=O)c3c4c(sc3n12)CCC4 | 3.76% [at 46.3 µM] |  |
| Nc1cccnc1Sc1cc(Cl)c(Cl)cc1Cl | 6.55% |  |
| CCCCOc1ccc(C(=O)CCN2CCOCC2)cc1 |  | 3.55 µM (active) |
| Cc1ccc2c(CC(=O)Nc3c(C(=O)c4ccc(F)cc4)oc4ccccc34)coc2c1C | 22.5% [at 184 µM] |  |
| Cn1c(=O)[nH]c2nnc(-c3ccc(Cl)c(Cl)c3)nc2c1=O | 1.24% |  |
| Cc1cc(N=Cc2c(O)ccc3ccccc23)no1 | 1.5% [at 0.0112 µM] |  |
| Cc1ccc(-c2nc(S(=O)(=O)c3ccc(F)cc3)c(SCC(=O)NCC3CCCO3)o2)cc1 (stereo not given) | -8.38% [at 46.3 µM] |  |
| COc1ccc(-c2nc(CS(=O)CC(=O)NCc3ccccn3)c(C)o2)cc1 (stereo not given) |  | 35.5 µM (active) |
| CC1(C)CC(=O)C(N=Nc2cccc(S(=O)(=O)N3CCOCC3)c2)=C(O)C1 | 10.4% |  |
| CCOC(=O)c1cnc2nc(NCc3ccc(OC)c(OC)c3)[nH]n2c1=O | -7.79% |  |

| SMILES | activity, negative = inhibition | Potency |
| --- | --- | --- |
| Cc1ccccc1Nc1cc2ccccc2c(=O)[nH]1 |  | 10 µM (active) and 28.2 µM (active) |
| Cc1nc2c3cc(F)ccc3n(Cc3ccccc3F)c2s1 | -12.6% [at 46.3 µM] |  |
| Nc1cc(-c2ccncc2)c[nH]c1=O | -4.86% |  |
| CCCCCCN=CC1=C(O)CC(C)(C)CC1=O | 4.31% [at 0.0112 µM] |  |
| CCOc1cc(C(c2c(C)[nH][nH]c2=O)c2c(C)[nH][nH]c2=O)ccc1OC(=O)c1cccc([N+](=O)[O-])c1 |  | 15.8 µM (active) |
| CN1CCc2ccc3c4c2[C@]1(C)Cc1cccc(c1-4)OCO3 |  | 44.7 µM (active) |
| CCOc1cc(N2CCOCC2)c(OCC)cc1NC(C)C(=O)N1CCN(CC)CC1 (stereo not given) | -2.81% |  |
| O=c1cc(C23CC4CC(CC(C4)C2)C3)[nH][nH]1 | -7.96% |  |
| CCCCOc1ccc(C(=O)CCN2CCCCC2)cc1 |  | 2.51 µM (active) |
| O=C(O)/C=C/C(=O)Nc1ccc(OC(F)(F)F)cc1Br |  | 50.1 µM (active) |
| CCc1ccc2c(c1)c1nc(C)sc1n2CC | 5.24% |  |
| CCCc1cc(=O)[nH]c(=S)[nH]1 | 2.33% |  |
| Cn1c(CCN2CCCCC2)nc2cc(NS(=O)(=O)c3ccc(Cl)cc3)ccc21 | -6.74% [at 0.0112 µM] |  |
| Cc1ccc(OC(=S)Nc2ccc(O)cc2)cc1 | 4.07% |  |
| CN(C(=S)Nc1cccnc1)c1ccc(O)cc1 | 11% |  |
| CC1=NN(Cc2ccccc2)C(=O)C1 | -2.3% |  |
| Cc1cc2c(NC(=O)Nc3ccccc3)cccc2nn1 | -4.49% [at 0.0112 µM] |  |
| CC(=O)c1cccc(NC(=O)COC(=O)c2ccc(S(C)(=O)=O)c([N+](=O)[O-])c2)c1 | -8.61% [at 11.6 µM] |  |
| Cc1nnc(SCC(=O)Nc2ccc(N(C)C)cc2)[nH]c1=O | 6.74% [at 184 µM] |  |
| O=C(O)/C=C/C(=O)Nc1ccc(SC(F)(F)C(F)(F)C(F)(F)F)cc1 |  | 4.47 µM (active) |

Reference: PubChem BioAssay AID1570 (National Center for Advancing Translational Sciences (NCATS), 2009)
